# From PubChem BioAssay (EPA / NIEHS)
# Records with an inconclusive call do not appear. Calls of active or inactive are those of the source. How the source made its calls: active means hit-call score of the fitted dose curve at least 0.9, where 1 is the maximum; inconclusive means response in the unintended direction; inactive means score below 0.9.
# Target: Estrogen receptor beta (Homo sapiens) (UniProt Q92731)
# Experiment: ATG_hERb_XSP2: Attagene TRANS-FACTORIAL Multi-Species (XSP2) HepG2 Assay for human Estrogen Receptor (ERb) (AID 2283813);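 further: actives raise reporter mRNA above DMSO so AC50 reflects agonist induction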
# Description: ATG_XSP2_multi-species_TRANS is a cell-based, multiplexed assay created by modifying the existing Attagene TRANS-FACTORIAL system to include a panel of nuclear receptors from some or all the following species: human (Homo sapiens), mouse (Mus musculus), frog (Xenopus laevis), zebrafish (Danio rerio), chicken (Gallus gallus), and turtle (Chrysemys picta). The ECOTOX-FACTORIAL format uses HepG2, a human liver cell line, with measurements taken at 24 hours after chemical dosing in a 24-well plate. Xsp2 included 3 nM 6-alpha-fluorotestosterone and 1.5 nM norgestrel to stimulate the androgen receptor.ATG_hERb_XSP2 is one of 29 assay components measured or calculated from the ATG_XSP2_multi-species_TRANS assay. It is designed to make measurements of mRNA induction, a form of inducible reporter, as detected with fluorescence intensity signals by Reverse transcription polymerase chain reaction (RT-PCR) and Capillary electrophoresis technology.The assay endpoint ATG_hERb_XSP2 was analyzed in the positive analysis fitting direction relative to DMSO as the negative control and baseline of activity. Using a type of inducible reporter, measures of mRNA for gain-of-signal activity can be used to understand the reporter gene at the transcription factor-level as they relate to the gene ER. Furthermore, this assay endpoint can be referred to as a primary readout, because this assay has produced multiple assay endpoints where this one serves a reporter gene function. To generalize the intended target to other relatable targets, this assay endpoint is annotated to the nuclear receptor intended target family, where the subfamily is steroidal.
# Human liver HepG2 cells are transiently transfected with multiple reporter transcription units (MRTUs) in 6-well plates using FuGene 6 reagent (Roche; 3 ml FuGene/1 mg DNA). The MRTU constructs are regulated by a cis-regulating element (promoter). […] A major difference between the CIS and TRANS system is that in CIS activities of endogenous TFs are measured, whereas the TRANS assay evaluates changes in activities of exogenous, chimeric NR-Gal4 proteins. […] At the end of 24 hour incubation, total RNA was isolated using TriZol reagent (Invitrogen). The isolated RNA is then reverse-transcribed using oligo(dT) primer and Mo-MLV reverse transcriptase (Invitrogen) with DNAse I (Ambion) treatment for 30 min. The one-tenth of the produced cDNA was amplified by PCR using Taq DNA polymerase (Invitrogen) and two reporter sequence-specific primers. The PCR products were fluorescently labeled by primer extension with 6-arboxyfluorescein (6-FAM) 5'-labeled reporter sequence-specific primer (2 min at 95 C, 20 s at 68 C and 10 min at 72 C) and these products were digested with 5U of HpaI (New England Biolabs) for 2h at 37 C. The fragments were purified using Qiaquick PCR columns (Qiagen), analyzed on an ABI 3130xL genetic analyzer (Applied Biosystems) with peak positions identified by using a set of X-rhodamine (ROX)-labeled MapMarker1000 molecular weight standards (BioVentures). The raw capillary electrophoresis data was processed using Attagraph software (Attagene).
# Sequence of Estrogen receptor beta (Homo sapiens) (Q92731 whole entry, looked up): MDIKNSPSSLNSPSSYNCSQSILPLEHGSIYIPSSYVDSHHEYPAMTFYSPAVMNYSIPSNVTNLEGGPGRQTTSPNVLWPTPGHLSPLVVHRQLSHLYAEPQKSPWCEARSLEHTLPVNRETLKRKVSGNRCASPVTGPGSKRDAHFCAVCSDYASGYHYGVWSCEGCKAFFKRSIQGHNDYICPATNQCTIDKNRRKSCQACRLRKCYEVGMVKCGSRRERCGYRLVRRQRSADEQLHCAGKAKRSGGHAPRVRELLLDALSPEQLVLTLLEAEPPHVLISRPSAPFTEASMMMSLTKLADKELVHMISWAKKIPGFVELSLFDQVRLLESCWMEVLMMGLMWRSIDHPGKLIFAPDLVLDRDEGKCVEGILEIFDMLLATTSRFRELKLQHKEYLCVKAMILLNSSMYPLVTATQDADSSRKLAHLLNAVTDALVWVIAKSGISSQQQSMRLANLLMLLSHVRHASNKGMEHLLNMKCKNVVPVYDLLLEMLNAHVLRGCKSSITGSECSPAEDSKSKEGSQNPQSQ
Compound,outcome,AC50
CCCN(CCC)c1c([N+](=O)[O-])cc(S(N)(=O)=O)cc1[N+](=O)[O-],inactive,
CCOP(=S)(OCC)SCn1c(=O)oc2cc(Cl)ccc21,inactive,
CCCCNC(=O)OCC#CI,inactive,
COP(=S)(OC)Oc1nc(Cl)c(Cl)cc1Cl,inactive,
C=CC1(C)OC(=O)N(c2cc(Cl)cc(Cl)c2)C1=O (stereo unspecified),inactive,
COC(=O)N(OC)c1ccccc1COc1ccn(-c2ccc(Cl)cc2)n1,inactive,
CC(C)Oc1cc(-n2nc(C(C)(C)C)oc2=O)c(Cl)cc1Cl,,29.3 µM (active)
OC(c1ccc(Cl)cc1)(c1cncnc1)c1ccccc1Cl (stereo unspecified),,25.4 µM (active)
COc1ccc(C(c2ccc(OC)cc2)C(Cl)(Cl)Cl)cc1,inactive,
CCCCOC(=O)c1ccccc1C(=O)OCCCC,inactive,
CC(C)(C)c1ccc(CSc2cnn(C(C)(C)C)c(=O)c2Cl)cc1,inactive,
